About 2,300 (0.62%) of roughly 370,000 compounds were called active. The sample as a whole holds a higher share of actives than the screen did. Unmarked numbers belong to inactive results.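 How the source made its calls: active means lowest replicate activation of at least 40%, so every replicate reaches that level; inactive means the rest.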
Test: GLuc luminescence reporter in INS-1E cells, primary screen for activators of glucose-dependent secretion of insulin (AID 743287);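 further: 0% = median of neutral control wells and 100% = median of IBMX positive control wells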
Settings: INS-1E GLuc reporter insulin secretion, 2-3 h, at 16.6 µM, stronger effect = higher value

SMILES	activation
CCCc1cc(-c2nc(-c3ccc(C)cc3)cs2)ccn1	90.4% (active)
COC(=O)C1=C(C)NC(=S)NC1c1ccc(OC)cc1 (centres undefined)	140% (active)
O=C(C1CCOCC1)N1CC(=O)N2[C@H](CO)[C@H](c3ccc(C#CC4CCCCC4)cc3)[C@H]2C1	6.98%
Cc1ccc2nc(CN(C)C(=O)[C@@H](Cc3ccccc3)NC(=O)[C@H]3O[C@@H](n4ccc(=O)[nH]c4=O)[C@H](O)[C@@H]3O)[nH]c2c1	42.3% (active)
C/C=C/c1ccc([C@@H]2[C@@H](CN(C)C(C)=O)N(C(=O)C3CC3)[C@H]2CO)cc1	-3.3%
C[C@@H]1CN([C@H](C)CO)C(=O)c2cccc(NC(=O)CCCCCC(=O)Nc3ccccc3N)c2O[C@H]1CN(C)CC1CCCCC1	-3.22%
COC(=O)C1=C(C)NC(=S)NC1c1ccc(OCC(=O)N2CC(C)OC(C)C2)c(OC)c1 (centres undefined)	8.95%
COc1ccc(S(=O)(=O)N(C)CC(=O)Nc2ccc3c(c2)OCCO3)cc1OC	79.4% (active)
O=C(Cc1cccnc1)N1CC(=O)N2[C@@H](CO)[C@@H](c3ccc(C#CC4CCCCC4)cc3)[C@@H]2C1	-3.29%
Cc1nc(N2[C@H](CO)[C@H](c3ccccc3)[C@H]2CNCC2CCC2)sc1C	2.74%
Cc1ccc(S(=O)(=O)N(C)C[C@@H]2Oc3ccc(NC(=O)C4CCCCC4)cc3CC(=O)N([C@@H](C)CO)C[C@H]2C)cc1	-11.4%
COc1ccccc1C(=O)NC(=O)COC(=O)C1CC1	-1.88%
O=C(CN1CCCCC1)Nc1ccccc1C(=O)NC1CC1	22.4%
Cc1ccc(-c2cc(C(=O)Nc3nn[nH]n3)c3ccccc3n2)c(C)c1	63.4% (active)
C[C@H](NC(=O)[C@@H]1[C@@H](CO)[C@@H]2Cn3c(ccc(-c4cccc(F)c4)c3=O)[C@@H]2N1C)c1ccccc1	-1.52%
Cc1cccc(C)c1NC(=O)C1CCCN1C(=O)OC(C)(C)C (centres undefined)	2.21%
OC(c1ccc(Cl)cc1)C(CN1CCOCC1)c1ccccc1 (centres undefined)	225% (active)
NCCCNC(=S)NCCCN(Cc1ccc(Cl)cc1)c1ccc(Br)cn1	57.1% (active)
O=C(COC(=O)/C=C/c1ccc(Cl)cc1)NC1CCS(=O)(=O)C1 (centres undefined)	14.8%
Cc1noc(C)c1NC(=O)Nc1ccc2c(c1)C(=O)N([C@@H](C)CO)C[C@H](C)[C@@H](CN(C)C)O2	11.6%
CCCCc1nc(NCc2ccccc2)c(C#N)c2c1CCCC2	-17.4%
COc1ccccc1S(=O)(=O)N[C@@H]1C=C[C@H](CC(=O)NCc2cccc(F)c2)O[C@H]1CO	10.3%
O=C(Nc1ccccc1)c1nnsc1S(=O)(=O)c1ccc(Cl)cc1	48.4% (active)
CCOc1ccc(CCNC(=O)COC(=O)C2CCN(S(=O)(=O)c3ccccc3)CC2)cc1OCC	22%
CC(=O)Nc1ccc2c(c1)C(=O)N(C)[C@H]1CC[C@H](CC(=O)NCc3ccccc3Cl)O[C@H]1CO2	-3.1%

SMILES	activation
NC(Cc1ccccc1)c1csc(Nc2cc(Oc3ccccc3)ncn2)n1 (centres undefined)	-24.7%
COCC(=O)Nc1ccc2c(c1)OC[C@@H](C)N(Cc1ccccc1C(=O)O)C[C@@H](C)[C@H](OC)CN(C)C2=O	4.87%
C[C@@H]1CN([C@@H](C)CO)C(=O)CCCn2cc(nn2)CO[C@@H]1CN(C)C(=O)C1CCCCC1	5.75%
O=C(COc1ccc(-c2ccccc2)cc1)NN=C1CCCC1	11%
COc1ccc(CNC(=O)COC(=O)c2ccc(C)c(S(=O)(=O)N3CCOCC3)c2)cc1OC	16.8%
C=CCOc1ccc(/C=N/NC(=O)C(C)Sc2ccccn2)cc1OCC (centres undefined)	26.6%
COc1cccc(NC(=O)CSc2nnc(Cc3ccc(OC)c(OC)c3)o2)c1	37.6%
O=C(Nc1cc(F)ccc1F)N1CCCCN2[C@H](CO)[C@@H](c3ccc(-c4cccnc4)cc3)[C@@H]2C1	-2.5%
CCn1c(C)cc(=O)cc1-c1ccc(Cl)cc1	9.35%
O=C(C[C@@H]1CC[C@@H]2[C@H](COC[C@H](O)CN2S(=O)(=O)c2ccccc2)O1)N[C@H]1CCN(Cc2ccccc2)C1	4.06%
COc1ccc(NC(=O)C2Cc3c(-c4cccc(NC(C)=O)c4)ccnc3O2)cc1OC (centres undefined)	-7.03%
Cc1ccc(CNC(=O)c2ccccc2CCc2ccccc2)cc1	-27.9%
CC(C)C#Cc1ccc([C@H]2[C@@H](C#N)N(C(=O)CN(C)C)[C@H]2CO)cc1	1.29%
COc1cccc(-c2ccc(C#N)c(SCC(=O)NCCc3ccc(Cl)cc3)n2)c1	108% (active)
O=C(O)CCCN1C(=O)c2ccccc2Sc2ncccc21	3.02%
CC(Sc1nc2cc(Cl)ccc2s1)C(=O)Nc1ccc2c(c1)OCO2 (centres undefined)	-18.8%
COc1ccc2c3c([nH]c2c1)[C@H](CO)N(CC1CC1)CC31CN(C(=O)Nc2cccc(F)c2)C1	-17.2%
Cc1ccnc(NS(=O)(=O)c2ccc(NC(=O)c3ccc(S(=O)(=O)N(C)C)cc3)cc2)n1	7.95%
CCOc1cc(C(=O)OCC(=O)Nc2cccc(C)c2)ccc1OCC(=O)N1CCOCC1	7.48%
COC(=O)c1c(C)oc(C)c1S(=O)(=O)NCc1ccc(Cl)cc1	15.9%
O=C(CSc1nnnn1C1CCCC1)Nc1ccc2c(c1)OCCO2	4.25%
COc1ccc(-c2cc(C(=O)N(C)Cc3ccc(OC)c(OC)c3OC)c3ccccc3n2)cc1OC	62.1% (active)
C[C@@H]1CN([C@H](C)CO)S(=O)(=O)c2ccc(-c3ccccc3)cc2O[C@@H]1CN(C)CC1CC1	10.8%
COc1ccccc1CN1[C@H](CO)[C@H](c2ccccc2)C12CN(C(=O)c1ccccn1)C2	-3.88%

From PubChem BioAssay AID743287 (Broad Institute, 2014)
